Laboratory results: paper PMC7862700, “An all-to-all approach to the identification of sequence-specific readers for epigenetic DNA modifications on cytosine”

How the values were obtained:
Test in all cases: DAPPL (digital affinity profiling via proximity ligation, sequencing); 10 mM Tris-HCl pH 7.5, 50 mM NaCl, 1 mM DTT, 4% glycerol, room temperature, 30 min; GST-TFs on glutathione beads, 16-mer random dsDNA library, 0.1% formaldehyde crosslink after washing; high values mean tight binding
FEV = target: T1, FEV (Homo sapiens, UniProt Q99581 1-238); conditions: protein: recombinant; tags: N-terminal GST; dsDNA, one strand shown
T1 sequence: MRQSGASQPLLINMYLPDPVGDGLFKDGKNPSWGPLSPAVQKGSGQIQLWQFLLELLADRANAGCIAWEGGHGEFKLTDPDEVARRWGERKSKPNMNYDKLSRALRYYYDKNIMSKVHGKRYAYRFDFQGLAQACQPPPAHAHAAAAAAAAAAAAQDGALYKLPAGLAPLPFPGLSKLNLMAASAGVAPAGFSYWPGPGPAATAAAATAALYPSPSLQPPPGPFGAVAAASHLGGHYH
Method in brief: (§1)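 After expression in yeast as GST fusions, human transcription factors were bound to glutathione beads, DNA-barcoded and mixed with a tag-only sample. The pools were incubated with 200 nmole of a 16-mer random double-stranded DNA library in Tris/NaCl/DTT/glycerol buffer (30 min, room temperature), washed and crosslinked with 0.1% formaldehyde. Proximity ligation with BsaI/T4 ligase ran for 1 h at 37 °C, before PCR amplification and sequencing on an Illumina NextSeq500. Binding signal is a hexamer's read frequency for a factor divided by its frequency for the tag-only sample.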

ETV5 = ETV5 (Homo sapiens, UniProt P41161 1-510); conditions: protein: recombinant; tags: N-terminal GST; dsDNA, one strand shown
ETV5, sequence (P41161 whole entry): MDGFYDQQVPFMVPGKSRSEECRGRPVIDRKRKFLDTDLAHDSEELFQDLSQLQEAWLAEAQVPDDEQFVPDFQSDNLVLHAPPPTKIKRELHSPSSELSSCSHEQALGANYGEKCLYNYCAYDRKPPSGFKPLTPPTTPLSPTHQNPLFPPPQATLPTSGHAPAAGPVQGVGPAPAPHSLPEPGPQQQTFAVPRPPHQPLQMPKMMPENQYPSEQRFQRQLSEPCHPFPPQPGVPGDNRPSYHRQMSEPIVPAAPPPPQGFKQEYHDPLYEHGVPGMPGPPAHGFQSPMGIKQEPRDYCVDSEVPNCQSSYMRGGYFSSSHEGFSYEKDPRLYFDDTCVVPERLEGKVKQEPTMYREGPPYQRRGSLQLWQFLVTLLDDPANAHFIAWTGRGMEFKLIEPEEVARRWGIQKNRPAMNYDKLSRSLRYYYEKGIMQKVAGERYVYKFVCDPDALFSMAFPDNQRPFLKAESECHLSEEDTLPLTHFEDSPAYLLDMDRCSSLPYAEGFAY
Method in brief: as §1

HSF1 = HSF1 (Homo sapiens, UniProt Q00613 1-529); conditions: protein: recombinant; tags: N-terminal GST; chain copies: 3; dsDNA, one strand shown
HSF1, sequence (Q00613 whole entry): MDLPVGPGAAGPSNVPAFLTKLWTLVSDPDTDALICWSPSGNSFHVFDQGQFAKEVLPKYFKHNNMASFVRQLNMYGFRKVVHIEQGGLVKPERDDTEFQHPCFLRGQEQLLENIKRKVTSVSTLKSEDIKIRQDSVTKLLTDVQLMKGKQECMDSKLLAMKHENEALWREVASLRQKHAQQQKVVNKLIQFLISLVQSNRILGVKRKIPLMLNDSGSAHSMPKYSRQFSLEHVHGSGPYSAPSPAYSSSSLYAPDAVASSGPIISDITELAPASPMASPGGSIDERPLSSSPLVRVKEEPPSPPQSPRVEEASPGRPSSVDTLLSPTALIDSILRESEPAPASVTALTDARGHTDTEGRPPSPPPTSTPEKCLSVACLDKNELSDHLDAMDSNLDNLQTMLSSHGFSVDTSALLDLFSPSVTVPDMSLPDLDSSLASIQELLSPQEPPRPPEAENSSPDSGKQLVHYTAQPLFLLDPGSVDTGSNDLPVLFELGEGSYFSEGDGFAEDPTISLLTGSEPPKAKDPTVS
Method in brief: as §1

SPIC = target: T2, SPIC (Homo sapiens, UniProt Q8N5J4 1-248); conditions: protein: recombinant; tags: N-terminal GST; dsDNA, one strand shown
T2 sequence: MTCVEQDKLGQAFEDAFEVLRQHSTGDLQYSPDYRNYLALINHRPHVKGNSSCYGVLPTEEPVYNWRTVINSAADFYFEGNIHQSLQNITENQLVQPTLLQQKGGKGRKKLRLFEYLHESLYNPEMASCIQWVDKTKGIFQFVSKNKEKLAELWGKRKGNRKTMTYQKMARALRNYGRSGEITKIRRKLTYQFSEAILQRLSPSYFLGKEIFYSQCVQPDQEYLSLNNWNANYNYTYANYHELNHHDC
Method in brief: as §1

ELF4 = ELF4 (Homo sapiens, UniProt Q99607 1-663); conditions: protein: recombinant; tags: N-terminal GST; dsDNA, one strand shown
ELF4, sequence (Q99607 whole entry): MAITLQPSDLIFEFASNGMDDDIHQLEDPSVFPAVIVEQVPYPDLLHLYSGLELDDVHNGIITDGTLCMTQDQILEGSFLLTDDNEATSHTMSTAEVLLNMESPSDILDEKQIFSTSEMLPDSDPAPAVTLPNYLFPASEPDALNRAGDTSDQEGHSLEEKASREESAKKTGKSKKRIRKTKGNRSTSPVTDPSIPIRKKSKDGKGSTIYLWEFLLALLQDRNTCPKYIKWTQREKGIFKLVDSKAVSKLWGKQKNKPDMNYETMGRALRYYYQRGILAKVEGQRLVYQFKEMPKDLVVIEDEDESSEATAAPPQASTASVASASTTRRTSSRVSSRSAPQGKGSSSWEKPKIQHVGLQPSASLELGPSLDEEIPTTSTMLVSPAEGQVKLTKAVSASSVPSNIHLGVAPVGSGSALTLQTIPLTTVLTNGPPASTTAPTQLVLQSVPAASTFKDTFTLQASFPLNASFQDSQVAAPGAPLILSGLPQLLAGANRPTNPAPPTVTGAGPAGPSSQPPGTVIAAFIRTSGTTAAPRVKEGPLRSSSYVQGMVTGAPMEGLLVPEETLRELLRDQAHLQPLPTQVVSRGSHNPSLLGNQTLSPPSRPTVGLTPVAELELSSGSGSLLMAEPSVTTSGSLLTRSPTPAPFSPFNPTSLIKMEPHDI
Method in brief: as §1

ELK4 = target: T3, ELK4 (Homo sapiens, UniProt P28324-2 1-405); conditions: protein: recombinant; tags: N-terminal GST; dsDNA, one strand shown
T3 sequence: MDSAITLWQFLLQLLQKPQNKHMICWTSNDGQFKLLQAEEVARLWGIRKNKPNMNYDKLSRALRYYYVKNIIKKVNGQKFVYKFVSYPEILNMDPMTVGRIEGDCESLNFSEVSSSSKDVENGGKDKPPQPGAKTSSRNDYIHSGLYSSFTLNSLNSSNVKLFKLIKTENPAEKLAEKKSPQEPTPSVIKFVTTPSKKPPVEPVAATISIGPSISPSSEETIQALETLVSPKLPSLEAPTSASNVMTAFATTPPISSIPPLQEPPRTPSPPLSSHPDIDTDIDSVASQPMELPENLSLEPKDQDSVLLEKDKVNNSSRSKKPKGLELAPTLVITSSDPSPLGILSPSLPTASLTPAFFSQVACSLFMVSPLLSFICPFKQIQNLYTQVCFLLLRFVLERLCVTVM
Method in brief: as §1

ETV2 = target: T4, ETV2 (Homo sapiens, UniProt O00321 1-342); conditions: protein: recombinant; tags: N-terminal GST; dsDNA, one strand shown
T4 sequence: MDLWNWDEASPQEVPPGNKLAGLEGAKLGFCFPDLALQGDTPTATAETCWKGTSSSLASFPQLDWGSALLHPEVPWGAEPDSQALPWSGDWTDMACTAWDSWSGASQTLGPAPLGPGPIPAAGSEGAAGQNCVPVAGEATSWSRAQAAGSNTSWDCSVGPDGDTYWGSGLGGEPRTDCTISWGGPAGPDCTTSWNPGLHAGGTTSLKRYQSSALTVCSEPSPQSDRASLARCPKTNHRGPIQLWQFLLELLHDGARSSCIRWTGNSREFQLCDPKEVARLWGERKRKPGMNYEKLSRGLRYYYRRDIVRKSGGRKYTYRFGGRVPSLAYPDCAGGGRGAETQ
Method in brief: as §1

ELF3 = target: T5, ELF3 (Homo sapiens, UniProt P78545 1-371); conditions: protein: recombinant; tags: N-terminal GST; dsDNA, one strand shown
T5 sequence: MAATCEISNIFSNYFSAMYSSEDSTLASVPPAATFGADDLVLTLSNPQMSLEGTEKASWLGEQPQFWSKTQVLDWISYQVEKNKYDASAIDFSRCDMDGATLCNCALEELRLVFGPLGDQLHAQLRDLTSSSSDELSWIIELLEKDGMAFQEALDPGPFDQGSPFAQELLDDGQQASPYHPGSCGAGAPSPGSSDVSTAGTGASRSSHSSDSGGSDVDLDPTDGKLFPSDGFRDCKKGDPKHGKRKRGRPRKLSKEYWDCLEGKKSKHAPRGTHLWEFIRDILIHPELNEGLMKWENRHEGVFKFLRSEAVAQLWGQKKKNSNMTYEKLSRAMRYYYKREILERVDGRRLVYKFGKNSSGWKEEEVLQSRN
Method in brief: as §1

CRX = CRX (Homo sapiens, UniProt O43186 1-299); conditions: protein: recombinant; tags: N-terminal GST; dsDNA, one strand shown
CRX, sequence (O43186 whole entry): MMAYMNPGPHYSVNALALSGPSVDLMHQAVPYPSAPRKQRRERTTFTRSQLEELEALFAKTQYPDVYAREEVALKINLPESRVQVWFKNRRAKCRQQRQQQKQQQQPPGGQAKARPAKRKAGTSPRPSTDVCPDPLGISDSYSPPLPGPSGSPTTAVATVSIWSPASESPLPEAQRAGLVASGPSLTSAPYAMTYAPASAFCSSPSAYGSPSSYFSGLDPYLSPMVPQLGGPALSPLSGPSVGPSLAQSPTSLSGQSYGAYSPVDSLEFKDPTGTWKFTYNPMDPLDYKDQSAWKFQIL
Method in brief: as §1

ETV1 = ETV1 (Homo sapiens, UniProt P50549 1-477); conditions: protein: recombinant; tags: N-terminal GST; dsDNA, one strand shown
ETV1, sequence (P50549 whole entry): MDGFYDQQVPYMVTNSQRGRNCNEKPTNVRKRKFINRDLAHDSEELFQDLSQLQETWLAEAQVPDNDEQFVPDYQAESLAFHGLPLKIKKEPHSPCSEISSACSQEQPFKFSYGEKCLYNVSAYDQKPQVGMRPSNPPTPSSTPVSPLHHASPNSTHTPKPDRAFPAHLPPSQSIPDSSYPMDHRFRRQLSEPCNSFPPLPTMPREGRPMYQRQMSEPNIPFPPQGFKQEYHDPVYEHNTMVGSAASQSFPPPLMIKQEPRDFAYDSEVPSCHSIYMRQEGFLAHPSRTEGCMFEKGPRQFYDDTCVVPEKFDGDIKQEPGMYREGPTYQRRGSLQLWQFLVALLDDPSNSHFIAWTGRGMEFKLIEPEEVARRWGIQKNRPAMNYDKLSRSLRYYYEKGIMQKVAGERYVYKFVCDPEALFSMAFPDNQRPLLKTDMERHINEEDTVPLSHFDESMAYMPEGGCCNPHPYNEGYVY
Method in brief: as §1

ERF = target: T6, ERF (Homo sapiens, UniProt P50548 1-548); conditions: protein: recombinant; tags: N-terminal GST; dsDNA, one strand shown
T6 sequence: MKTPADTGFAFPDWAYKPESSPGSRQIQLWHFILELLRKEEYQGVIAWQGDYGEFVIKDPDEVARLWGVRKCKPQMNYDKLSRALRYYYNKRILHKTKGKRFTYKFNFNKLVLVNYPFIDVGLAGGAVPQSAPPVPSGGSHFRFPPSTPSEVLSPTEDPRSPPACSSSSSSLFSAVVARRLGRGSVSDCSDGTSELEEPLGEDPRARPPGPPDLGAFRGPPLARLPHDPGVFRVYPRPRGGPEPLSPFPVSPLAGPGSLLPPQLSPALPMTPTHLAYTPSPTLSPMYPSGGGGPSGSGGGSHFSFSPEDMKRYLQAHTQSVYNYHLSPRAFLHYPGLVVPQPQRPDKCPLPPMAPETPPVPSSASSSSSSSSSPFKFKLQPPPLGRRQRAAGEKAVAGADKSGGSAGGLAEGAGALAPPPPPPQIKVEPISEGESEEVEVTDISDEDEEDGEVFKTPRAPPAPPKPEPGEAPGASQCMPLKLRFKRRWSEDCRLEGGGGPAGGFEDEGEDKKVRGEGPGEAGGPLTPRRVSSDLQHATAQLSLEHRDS
Method in brief: as §1

ETV3L = target: T7, ETV3L (Homo sapiens, UniProt Q6ZN32 1-361); conditions: protein: recombinant; tags: N-terminal GST; dsDNA, one strand shown
T7 sequence: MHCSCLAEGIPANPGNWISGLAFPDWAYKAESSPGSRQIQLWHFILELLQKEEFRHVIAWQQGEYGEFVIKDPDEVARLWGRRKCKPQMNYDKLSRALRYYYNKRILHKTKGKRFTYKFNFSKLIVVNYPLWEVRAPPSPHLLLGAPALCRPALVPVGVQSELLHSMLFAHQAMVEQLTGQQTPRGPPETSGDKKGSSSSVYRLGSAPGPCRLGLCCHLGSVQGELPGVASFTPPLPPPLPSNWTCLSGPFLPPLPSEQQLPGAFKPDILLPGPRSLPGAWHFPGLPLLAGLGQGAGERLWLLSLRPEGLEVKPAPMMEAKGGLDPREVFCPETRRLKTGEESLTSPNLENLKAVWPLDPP
Method in brief: as §1

ETS2 = target: T8, ETS2 (Homo sapiens, UniProt P15036 1-469); conditions: protein: recombinant; tags: N-terminal GST; dsDNA, one strand shown
T8 sequence: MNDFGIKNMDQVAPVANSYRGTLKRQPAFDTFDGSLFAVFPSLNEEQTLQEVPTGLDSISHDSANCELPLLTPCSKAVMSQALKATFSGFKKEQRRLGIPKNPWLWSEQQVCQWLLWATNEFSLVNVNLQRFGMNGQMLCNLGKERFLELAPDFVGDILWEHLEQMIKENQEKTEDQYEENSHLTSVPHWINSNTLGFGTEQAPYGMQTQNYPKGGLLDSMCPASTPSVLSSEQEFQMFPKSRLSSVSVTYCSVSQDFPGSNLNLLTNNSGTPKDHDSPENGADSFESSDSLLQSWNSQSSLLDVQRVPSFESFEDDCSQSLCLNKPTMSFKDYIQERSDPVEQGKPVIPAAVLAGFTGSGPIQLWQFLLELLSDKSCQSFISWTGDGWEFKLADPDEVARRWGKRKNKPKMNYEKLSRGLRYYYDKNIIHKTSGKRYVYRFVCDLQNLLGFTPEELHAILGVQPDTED
Method in brief: as §1

SPDEF = target: T9, SPDEF (Homo sapiens, UniProt O95238 1-335); conditions: protein: recombinant; tags: N-terminal GST; dsDNA, one strand shown
T9 sequence: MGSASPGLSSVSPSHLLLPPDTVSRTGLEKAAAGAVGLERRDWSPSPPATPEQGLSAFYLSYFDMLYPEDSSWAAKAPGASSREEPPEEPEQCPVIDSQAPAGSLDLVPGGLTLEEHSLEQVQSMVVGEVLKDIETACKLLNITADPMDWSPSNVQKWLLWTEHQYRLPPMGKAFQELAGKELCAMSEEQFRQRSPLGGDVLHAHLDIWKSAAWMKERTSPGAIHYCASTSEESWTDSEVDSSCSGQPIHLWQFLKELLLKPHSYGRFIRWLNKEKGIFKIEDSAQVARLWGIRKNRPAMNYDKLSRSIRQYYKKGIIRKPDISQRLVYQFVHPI
Method in brief: as §1

ETV7 = target: T10, ETV7 (Homo sapiens, UniProt Q9Y603 1-341); conditions: protein: recombinant; tags: N-terminal GST; dsDNA, one strand shown
T10 sequence: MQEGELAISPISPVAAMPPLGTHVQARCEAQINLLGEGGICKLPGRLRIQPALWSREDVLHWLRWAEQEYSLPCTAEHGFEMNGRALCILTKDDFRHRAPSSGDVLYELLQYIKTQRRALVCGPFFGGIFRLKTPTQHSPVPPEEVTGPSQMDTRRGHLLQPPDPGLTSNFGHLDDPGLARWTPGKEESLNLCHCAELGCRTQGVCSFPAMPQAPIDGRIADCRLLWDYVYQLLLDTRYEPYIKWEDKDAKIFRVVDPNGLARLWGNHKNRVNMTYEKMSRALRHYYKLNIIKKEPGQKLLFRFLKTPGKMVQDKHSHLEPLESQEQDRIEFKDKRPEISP
Method in brief: as §1

ELF5 = target: T11, ELF5 (Homo sapiens, UniProt Q9UKW6-2 1-255); conditions: protein: recombinant; tags: N-terminal GST; dsDNA, one strand shown
T11 sequence: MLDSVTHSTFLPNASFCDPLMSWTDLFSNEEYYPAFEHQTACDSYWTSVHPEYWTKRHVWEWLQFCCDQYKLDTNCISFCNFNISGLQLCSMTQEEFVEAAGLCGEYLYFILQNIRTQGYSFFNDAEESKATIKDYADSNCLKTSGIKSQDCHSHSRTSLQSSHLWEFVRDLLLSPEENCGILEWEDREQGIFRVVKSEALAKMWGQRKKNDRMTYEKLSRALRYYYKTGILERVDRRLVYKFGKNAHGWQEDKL
Method in brief: as §1

ETV3 = target: T12, ETV3 (Homo sapiens, UniProt P41162-2 1-143); conditions: protein: recombinant; tags: N-terminal GST; dsDNA, one strand shown
T12 sequence: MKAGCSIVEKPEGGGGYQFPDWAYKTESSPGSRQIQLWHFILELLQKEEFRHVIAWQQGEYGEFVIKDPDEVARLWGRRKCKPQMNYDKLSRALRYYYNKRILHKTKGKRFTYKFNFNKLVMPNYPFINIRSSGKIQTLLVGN
Method in brief: as §1

ETV6 = ETV6 (Homo sapiens, UniProt P41212 1-452); conditions: protein: recombinant; tags: N-terminal GST; dsDNA, one strand shown
ETV6, sequence (P41212 whole entry): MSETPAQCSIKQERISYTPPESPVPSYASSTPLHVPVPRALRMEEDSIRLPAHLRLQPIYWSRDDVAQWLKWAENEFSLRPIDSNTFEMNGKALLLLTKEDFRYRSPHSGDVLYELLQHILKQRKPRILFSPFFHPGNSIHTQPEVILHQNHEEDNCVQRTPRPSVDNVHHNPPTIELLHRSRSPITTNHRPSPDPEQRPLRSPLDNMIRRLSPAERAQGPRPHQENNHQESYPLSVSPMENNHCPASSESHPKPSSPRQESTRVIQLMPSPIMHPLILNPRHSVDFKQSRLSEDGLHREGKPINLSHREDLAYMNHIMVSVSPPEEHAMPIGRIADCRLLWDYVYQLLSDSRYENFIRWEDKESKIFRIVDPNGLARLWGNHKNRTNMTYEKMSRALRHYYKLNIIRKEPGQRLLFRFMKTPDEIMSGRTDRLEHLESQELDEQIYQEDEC
Method in brief: as §1

With TTTAAG the binding signal (FEV) was 1.31 fold enrichment (6-mer frequency, TF over GST control), the binding signal (ETV5) was 1.34 fold enrichment (6-mer frequency, TF over GST control) and the binding signal (HSF1) was 1.87 fold enrichment (6-mer frequency, TF over GST control). For the same sequence, the binding signal (SPIC) was 1.47 fold enrichment (6-mer frequency, TF over GST control), the binding signal (ELF4) was 1.29 fold enrichment (6-mer frequency, TF over GST control) and the binding signal (ELK4) was 1.22 fold enrichment (6-mer frequency, TF over GST control). The binding signal (ETV2) was 1.38 fold enrichment (6-mer frequency, TF over GST control), the binding signal (ELF3) was 1.28 fold enrichment (6-mer frequency, TF over GST control) and the binding signal (CRX) was 2.81 fold enrichment (6-mer frequency, TF over GST control). For the same sequence, the binding signal (ETV1) was 1.28 fold enrichment (6-mer frequency, TF over GST control), the binding signal (ERF) was 1.3 fold enrichment (6-mer frequency, TF over GST control) and the binding signal (ETV3L) was 1.26 fold enrichment (6-mer frequency, TF over GST control). The binding signal (ETS2) was 1.36 fold enrichment (6-mer frequency, TF over GST control), the binding signal (SPDEF) was 1.44 fold enrichment (6-mer frequency, TF over GST control) and the binding signal (ETV7) was 1.33 fold enrichment (6-mer frequency, TF over GST control). For the same sequence, the binding signal (ELF5) was 1.32 fold enrichment (6-mer frequency, TF over GST control), the binding signal (ETV3) was 1.24 fold enrichment (6-mer frequency, TF over GST control) and the binding signal (ETV6) was 1.26 fold enrichment (6-mer frequency, TF over GST control).
